Positions count from the first letter of the chain named.
Assays:
Test in all cases: PBM; 200 nM protein, PBS
Conditions in all cases: dsDNA, one strand shown
SIX6 [1] = target: T1, SIX6 (Homo sapiens, UniProt O95475 114-200, L167I)
T1 sequence: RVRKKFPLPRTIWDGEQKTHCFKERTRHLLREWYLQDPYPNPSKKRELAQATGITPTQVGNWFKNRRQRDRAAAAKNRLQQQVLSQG

SIX6 [2] = target: T2, SIX6 (Homo sapiens, UniProt O95475 114-200, H141N)
T2 sequence: T1 sequence with H28N, I54L

SIX6 [3] = target: T3, SIX6 (Homo sapiens, UniProt O95475 114-200, T165P)
T3 sequence: T1 sequence with T52P, I54L

SIX6 [4] = target: T4, SIX6 (Homo sapiens, UniProt O95475 114-200, L167M)
T4 sequence: T1 sequence with I54M

SIX6 [5] = target: T5, SIX6 (Homo sapiens, UniProt O95475 114-200, L143M)
T5 sequence: T1 sequence with L30M, I54L

SIX6 [6] = target: T6, SIX6 (Homo sapiens, UniProt O95475 114-200, L143I)
T6 sequence: T1 sequence with L30I, I54L

SIX6 [7] = target: T7, SIX6 (Homo sapiens, UniProt O95475 114-200, T165G)
T7 sequence: T1 sequence with T52G, I54L

SIX6 [8] = target: T8, SIX6 (Homo sapiens, UniProt O95475 114-200, T139Q)
T8 sequence: T1 sequence with T26Q, I54L

SIX6 [9] = target: T9, SIX6 (Homo sapiens, UniProt O95475 114-200, T165A)
T9 sequence: T1 sequence with T52A, I54L

SIX6 [10] = target: T10, SIX6 (Homo sapiens, UniProt O95475 114-200, L167V)
T10 sequence: T1 sequence with I54V

SIX6 [11] = target: T11, SIX6 (Homo sapiens, UniProt O95475 114-200)
T11 sequence: T1 sequence with I54L

SIX6 [12] = target: T12, SIX6 (Homo sapiens, UniProt O95475 114-200, T165I)
T12 sequence: T1 sequence with T52I, I54L

SIX6 [13] = target: T13, SIX6 (Homo sapiens, UniProt O95475 114-200, L143V)
T13 sequence: T1 sequence with L30V, I54L

HOXA7 [14] = target: HOXA7 (Homo sapiens, UniProt P31268 116-202)
Chain of HOXA7 (Homo sapiens, UniProt P31268 116-202) (P31268 116-202): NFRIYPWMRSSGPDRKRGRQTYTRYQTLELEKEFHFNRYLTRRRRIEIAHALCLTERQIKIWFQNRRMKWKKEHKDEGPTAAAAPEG

HOXA7 [15] = target: HOXA7 (Homo sapiens, UniProt P31268 116-202, W177C)
Chain of HOXA7 (Homo sapiens, UniProt P31268 116-202, W177C) (P31268 116-202 W177C): as the sequence (P31268 116-202) above, with W62C counted along it

Sequence	binding signal (SIX6 [1])	binding signal (SIX6 [2])	binding signal (SIX6 [3])	binding signal (SIX6 [4])	binding signal (SIX6 [5])	binding signal (SIX6 [6])	binding signal (SIX6 [7])	binding signal (SIX6 [8])	binding signal (SIX6 [9])	binding signal (SIX6 [10])	binding signal (SIX6 [11])	binding signal (SIX6 [12])	binding signal (SIX6 [13])	binding signal (HOXA7 [14])	binding signal (HOXA7 [15])
AGAATATC	10.5 upbm affinity estimate (log intensity, higher = more binding, comparable within an allelic series)	10.3 upbm affinity estimate (log intensity, higher = more binding, comparable within an allelic series)	9.77 upbm affinity estimate (log intensity, higher = more binding, comparable within an allelic series)	10.4 upbm affinity estimate (log intensity, higher = more binding, comparable within an allelic series)	10.5 upbm affinity estimate (log intensity, higher = more binding, comparable within an allelic series)	9.98 upbm affinity estimate (log intensity, higher = more binding, comparable within an allelic series)	10.5 upbm affinity estimate (log intensity, higher = more binding, comparable within an allelic series)	10.5 upbm affinity estimate (log intensity, higher = more binding, comparable within an allelic series)	10.4 upbm affinity estimate (log intensity, higher = more binding, comparable within an allelic series)	10.3 upbm affinity estimate (log intensity, higher = more binding, comparable within an allelic series)	10.3 upbm affinity estimate (log intensity, higher = more binding, comparable within an allelic series)	10.3 upbm affinity estimate (log intensity, higher = more binding, comparable within an allelic series)			
GACGGATA	10.2 upbm affinity estimate (log intensity, higher = more binding, comparable within an allelic series)	10.1 upbm affinity estimate (log intensity, higher = more binding, comparable within an allelic series)	9.43 upbm affinity estimate (log intensity, higher = more binding, comparable within an allelic series)			9.79 upbm affinity estimate (log intensity, higher = more binding, comparable within an allelic series)					10.2 upbm affinity estimate (log intensity, higher = more binding, comparable within an allelic series)		9.77 upbm affinity estimate (log intensity, higher = more binding, comparable within an allelic series)		
AATACGAT	10.6 upbm affinity estimate (log intensity, higher = more binding, comparable within an allelic series)	10.5 upbm affinity estimate (log intensity, higher = more binding, comparable within an allelic series)	9.88 upbm affinity estimate (log intensity, higher = more binding, comparable within an allelic series)	10.3 upbm affinity estimate (log intensity, higher = more binding, comparable within an allelic series)	10.5 upbm affinity estimate (log intensity, higher = more binding, comparable within an allelic series)	10.1 upbm affinity estimate (log intensity, higher = more binding, comparable within an allelic series)	10.5 upbm affinity estimate (log intensity, higher = more binding, comparable within an allelic series)	10.7 upbm affinity estimate (log intensity, higher = more binding, comparable within an allelic series)	10.5 upbm affinity estimate (log intensity, higher = more binding, comparable within an allelic series)	10.3 upbm affinity estimate (log intensity, higher = more binding, comparable within an allelic series)	10.5 upbm affinity estimate (log intensity, higher = more binding, comparable within an allelic series)	10.4 upbm affinity estimate (log intensity, higher = more binding, comparable within an allelic series)		9.45 upbm affinity estimate (log intensity, higher = more binding, comparable within an allelic series)	8.84 upbm affinity estimate (log intensity, higher = more binding, comparable within an allelic series)
AAGTGATA	11.2 upbm affinity estimate (log intensity, higher = more binding, comparable within an allelic series)	11.1 upbm affinity estimate (log intensity, higher = more binding, comparable within an allelic series)			11 upbm affinity estimate (log intensity, higher = more binding, comparable within an allelic series)		11.1 upbm affinity estimate (log intensity, higher = more binding, comparable within an allelic series)		11.1 upbm affinity estimate (log intensity, higher = more binding, comparable within an allelic series)	10.9 upbm affinity estimate (log intensity, higher = more binding, comparable within an allelic series)		11 upbm affinity estimate (log intensity, higher = more binding, comparable within an allelic series)			
ATATCACC	11.2 upbm affinity estimate (log intensity, higher = more binding, comparable within an allelic series)	11.1 upbm affinity estimate (log intensity, higher = more binding, comparable within an allelic series)					11.2 upbm affinity estimate (log intensity, higher = more binding, comparable within an allelic series)		11.1 upbm affinity estimate (log intensity, higher = more binding, comparable within an allelic series)	10.9 upbm affinity estimate (log intensity, higher = more binding, comparable within an allelic series)		10.9 upbm affinity estimate (log intensity, higher = more binding, comparable within an allelic series)			
AGGTGTCA	10.4 upbm affinity estimate (log intensity, higher = more binding, comparable within an allelic series)			9.88 upbm affinity estimate (log intensity, higher = more binding, comparable within an allelic series)			11.2 upbm affinity estimate (log intensity, higher = more binding, comparable within an allelic series)	11.1 upbm affinity estimate (log intensity, higher = more binding, comparable within an allelic series)	11.2 upbm affinity estimate (log intensity, higher = more binding, comparable within an allelic series)						
ATACCTCC	10.3 upbm affinity estimate (log intensity, higher = more binding, comparable within an allelic series)	10.4 upbm affinity estimate (log intensity, higher = more binding, comparable within an allelic series)	9.38 upbm affinity estimate (log intensity, higher = more binding, comparable within an allelic series)				10.5 upbm affinity estimate (log intensity, higher = more binding, comparable within an allelic series)	10.5 upbm affinity estimate (log intensity, higher = more binding, comparable within an allelic series)			10.4 upbm affinity estimate (log intensity, higher = more binding, comparable within an allelic series)		9.86 upbm affinity estimate (log intensity, higher = more binding, comparable within an allelic series)		
GTATCTTA	10.7 upbm affinity estimate (log intensity, higher = more binding, comparable within an allelic series)	10.7 upbm affinity estimate (log intensity, higher = more binding, comparable within an allelic series)	9.9 upbm affinity estimate (log intensity, higher = more binding, comparable within an allelic series)	10.3 upbm affinity estimate (log intensity, higher = more binding, comparable within an allelic series)	10.5 upbm affinity estimate (log intensity, higher = more binding, comparable within an allelic series)	10.2 upbm affinity estimate (log intensity, higher = more binding, comparable within an allelic series)	10.8 upbm affinity estimate (log intensity, higher = more binding, comparable within an allelic series)	11 upbm affinity estimate (log intensity, higher = more binding, comparable within an allelic series)	10.6 upbm affinity estimate (log intensity, higher = more binding, comparable within an allelic series)	10.6 upbm affinity estimate (log intensity, higher = more binding, comparable within an allelic series)	10.5 upbm affinity estimate (log intensity, higher = more binding, comparable within an allelic series)	10.5 upbm affinity estimate (log intensity, higher = more binding, comparable within an allelic series)			
AGTTGTAT	10.2 upbm affinity estimate (log intensity, higher = more binding, comparable within an allelic series)	10.2 upbm affinity estimate (log intensity, higher = more binding, comparable within an allelic series)		10.1 upbm affinity estimate (log intensity, higher = more binding, comparable within an allelic series)							10.3 upbm affinity estimate (log intensity, higher = more binding, comparable within an allelic series)	10.2 upbm affinity estimate (log intensity, higher = more binding, comparable within an allelic series)			
CGGTGTCA	10.3 upbm affinity estimate (log intensity, higher = more binding, comparable within an allelic series)		9.3 upbm affinity estimate (log intensity, higher = more binding, comparable within an allelic series)	9.76 upbm affinity estimate (log intensity, higher = more binding, comparable within an allelic series)					11.1 upbm affinity estimate (log intensity, higher = more binding, comparable within an allelic series)						
ACGGATCC	10.2 upbm affinity estimate (log intensity, higher = more binding, comparable within an allelic series)	10.1 upbm affinity estimate (log intensity, higher = more binding, comparable within an allelic series)	9.26 upbm affinity estimate (log intensity, higher = more binding, comparable within an allelic series)					10.5 upbm affinity estimate (log intensity, higher = more binding, comparable within an allelic series)		10 upbm affinity estimate (log intensity, higher = more binding, comparable within an allelic series)	10.2 upbm affinity estimate (log intensity, higher = more binding, comparable within an allelic series)		9.67 upbm affinity estimate (log intensity, higher = more binding, comparable within an allelic series)		
GGTGTCAA	10.4 upbm affinity estimate (log intensity, higher = more binding, comparable within an allelic series)		9.33 upbm affinity estimate (log intensity, higher = more binding, comparable within an allelic series)	9.85 upbm affinity estimate (log intensity, higher = more binding, comparable within an allelic series)			11.1 upbm affinity estimate (log intensity, higher = more binding, comparable within an allelic series)		11.1 upbm affinity estimate (log intensity, higher = more binding, comparable within an allelic series)						
ATCCTAAT	10.2 upbm affinity estimate (log intensity, higher = more binding, comparable within an allelic series)	10.2 upbm affinity estimate (log intensity, higher = more binding, comparable within an allelic series)		10.1 upbm affinity estimate (log intensity, higher = more binding, comparable within an allelic series)	10.2 upbm affinity estimate (log intensity, higher = more binding, comparable within an allelic series)		10.2 upbm affinity estimate (log intensity, higher = more binding, comparable within an allelic series)	10.5 upbm affinity estimate (log intensity, higher = more binding, comparable within an allelic series)	10.2 upbm affinity estimate (log intensity, higher = more binding, comparable within an allelic series)	10.1 upbm affinity estimate (log intensity, higher = more binding, comparable within an allelic series)	10.2 upbm affinity estimate (log intensity, higher = more binding, comparable within an allelic series)	10.2 upbm affinity estimate (log intensity, higher = more binding, comparable within an allelic series)			
